# Source: PubChem BioAssay (Tox21)
# Records with an inconclusive call do not appear. Calls of active or inactive are those of the source. The call rests on the fitted dose curve; in most records, active means well fitted cell-killing curve with a large enough effect in the repeat runs; inconclusive means weak or mixed curves, or effect the other way; inactive means flat fitted curve, though single readings scatter.
# Experiment: qHTS assay to identify small molecule antagonists of the estrogen receptor alpha (ER-alpha) signaling pathway using the BG1 cell line in the presence of 0.1 nM 17-beta-estradiol - cell viability counter screen (AID 1259241); further: nearly all actives have a fitted effect of over 40% in size
# Settings: VM7Luc4E2 (BG1) viability, CellTiter-Fluor protease, 22 h, 0.1 nM estradiol agonist added; series mostly up to 92.4 µM
# Text: National Center for Advancing Translational Sciences [NCATS]
# NIH Chemical Genomics Center [NCGC]
# U.S. Environmental Protection Agency [EPA]
# National Institutes of Environmental Health Sciences [NIEHS]
# National Toxicology Program [NTP]
# U.S. Food and Drug Administration [FDA]
# Estrogen receptor (ER), a member of the nuclear hormone receptor plays an important role in development, metabolic homeostasis and reproduction. Two subtypes of ER, ER-alpha and ER-beta, have similar expression patterns with some uniqueness in both types. Endocrine disrupting chemicals (EDCs) and their interactions with steroid hormone receptors like ER causes disruption of normal endocrine function. Therefore, it is important to understand the effect of environmental chemicals in ER signaling pathway. For identifying ER antagonists, VM7Luc4E2 cell line was used to screen against Tox21 compound libraries.
# VM7Luc4E2 cell line (provided by Denison MS, University of California) endogenously express full-length ER-alpha and is stably transfected with a plasmid containing four estrogen responsive elements (ERE) upstream of a luciferase reporter gene. The current screening for identification of ER-alpha inhibitors against Tox21 compound libraries used lower concentration (0.1 nM) of 17beta-Estradiol as a stimulator. The cytotoxicity of the Tox21 compound libraries against VM7Luc4E2 cell line was tested by measuring live-cell protease activity using CellTiter-Fluor assay in the same wells.
# Tox21 Assay Protocol Summary:
# VM7Luc4E2 cells were cultured in phenol red free assay medium containing 10% charcoal stripped FBS for 5 days prior to the assay. The cells were dispensed at 4,000 cells/well in 4 uL of assay medium into white wall/solid-bottom 1536-well plates (Corning Life Sciences, Corning, NY) using a Multidrop Combi (ThermoFisher Scientific, Waltham, MA) dispenser. After the assay plates were incubated at 37C and 5% CO2 for 24 hr, 23 nL of compounds dissolved in DMSO, positive controls or DMSO only was transferred to the assay plates by a Pintool station (Kalypsys, San Diego, CA). The transfer of compounds was followed by the addition of 1 uL of 0.1 nM (final concentration) agonist (17beta-Estradiol)/assay medium using a Flying Reagent Dispenser (FRD, Aurora Discovery, San Diego, CA). The plates were incubated at 37C and 5% CO2 for 22 hr. For cytotoxicity assay, 1 uL of CellTiter-Fluor reagent (Promega Corporation, Madison, WI) was added to each well using the FRD and after 30 min incubation at 37C and 5% CO2, The fluorescence intensity was measured using ViewLux plate reader (PerkinElmer, Shelton, CT).
row,SMILES,outcome
1,CN1CC(=O)N/C1=N/C(=O)Nc1cccc(Cl)c1,inactive
2,CC(C)(C)OC(=O)c1cccc(N)c1,inactive
3,c1ccc(Cc2ccccc2)cc1,inactive
4,COc1c(N2CCNC(C)C2)c(F)cc2c(=O)c(C(=O)O)cn(C3CC3)c12 (stereo not given),inactive
5,CC[N+](CC)(CC(=O)Nc1c(C)cccc1C)Cc1ccccc1 (tested in a mixture with another compound),inactive
6,CC1=NN(c2cccc(S(=O)(=O)O)c2)C(=O)C1,inactive
7,O=S(=O)(O)c1cccc2c(S(=O)(=O)O)cccc12,inactive
8,CC12CCC(C(=O)C1=O)C2(C)C (stereo not given),inactive
9,CCNS(=O)(=O)c1ccc(C)cc1,inactive
10,NC(=O)NC1N=C([O][Al])NC1=O (stereo not given),inactive
11,Cc1ncc(COP(=O)(O)O)c(C=O)c1O,inactive
12,CC1(C)[C@@H]2CC[C@@]1(C)[C@H](O)C2,inactive
13,COCCOCC(OC)OC,inactive
14,CC(COc1ccccc1)NN (stereo not given),inactive
15,Cc1nc(C2CCCCC2)c(-c2ccc(S(N)(=O)=O)c(F)c2)o1,inactive
16,C=CC(=O)OCCCl,inactive
17,CCCO[Si](OCCC)(OCCC)OCCC,inactive
18,COc1ccc2cc1Oc1cc3c(cc1OC)CC[N+](C)(C)[C@H]3Cc1ccc(cc1)Oc1c(OC)c(OC)cc3c1[C@@H](C2)[N+](C)(C)CC3,inactive
19,CN(C)CCCN(C)CCCN(C)C,inactive
20,Clc1cc(Cl)cc(Cl)c1,inactive

row,SMILES,outcome
1,CC1=C(C/C=C(\C)CCC[C@H](C)CCC[C@H](C)CCCC(C)C)C(=O)c2ccccc2C1=O,inactive
2,CO/N=C(\C(=O)N[C@@H]1C(=O)N2C(C(=O)O)=C(CSc3nc(=O)c(O)nn3C)CS[C@H]12)c1csc(N)n1,inactive
3,OCCc1ccccn1,inactive
4,C=CCCC(=O)O,inactive
5,CCCCCCCCN1CCCC1=O,inactive
6,O=C1c2ccccc2C(=O)c2cc(O)ccc21,inactive
7,Nc1ccncc1N,inactive
8,CC(=O)OCC(=O)[C@@]1(O)[C@H](C)C[C@H]2[C@@H]3CCC4=CC(=O)C=C[C@]4(C)[C@@]3(F)[C@@H](O)C[C@@]21C,inactive
9,C[C@H]1[C@H](NC(=O)/C(=N/OC(C)(C)C(=O)O)c2csc(N)n2)C(=O)N1S(=O)(=O)O (stereo in doubt),inactive
10,Cc1ncc([C@@H](CCCCCCc2ccc3c(n2)NCCC3)CC(=O)O)cn1,inactive
11,CCC(C)(CCCC(C)C)OC(C)=O (stereo not given),inactive
12,CCOc1c(N2CCOCC2)cnn(C)c1=O,inactive
13,NC(CCC(=O)O)C(=O)O (stereo not given),inactive
14,CN(C)[C@@H]1C(=O)C(C(=O)NCN2CCCC2)=C(O)[C@@]2(O)C(=O)C3=C(O)c4c(O)cccc4[C@@](C)(O)C3C[C@@H]12 (stereo not given in full),inactive
15,CCCC(C)C(=O)OCC (stereo not given),inactive
16,CC(C)c1ccc2ncccc2c1,inactive
17,C=C[Si](OC(C)=O)(OC(C)=O)OC(C)=O,inactive
18,Nc1ccccn1,inactive
19,C=CN1CCCCCC1=O,inactive
20,CC(C)=CCC/C(C)=C/C#N,inactive
